Measurements from PubChem BioAssay AID1510 (The Scripps Research Institute Molecular Screening Center, 2009).
The whole screen tested about 220,000 compounds, of which about 570 (0.26%) were called active. No stated cut-off is given here; in the data, active means inhibition above about 29%; inactive means the rest. The full list was thinned out, with actives kept by preference.

Target: Sphingosine 1-phosphate receptor 4 (Homo sapiens) (UniProt O95977)
Experiment: blockers of human S1P4 receptor – cell-based, primary screen (AID 1510);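 further: 0% = wells stimulated with agonist and 100% = vehicle wells without agonist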
Conditions: S1P4-expressing cells, antagonist mode, reporter read-out; at 4.98 µM; active compounds read high

Sequence of Sphingosine 1-phosphate receptor 4 (Homo sapiens) (O95977 whole entry, looked up): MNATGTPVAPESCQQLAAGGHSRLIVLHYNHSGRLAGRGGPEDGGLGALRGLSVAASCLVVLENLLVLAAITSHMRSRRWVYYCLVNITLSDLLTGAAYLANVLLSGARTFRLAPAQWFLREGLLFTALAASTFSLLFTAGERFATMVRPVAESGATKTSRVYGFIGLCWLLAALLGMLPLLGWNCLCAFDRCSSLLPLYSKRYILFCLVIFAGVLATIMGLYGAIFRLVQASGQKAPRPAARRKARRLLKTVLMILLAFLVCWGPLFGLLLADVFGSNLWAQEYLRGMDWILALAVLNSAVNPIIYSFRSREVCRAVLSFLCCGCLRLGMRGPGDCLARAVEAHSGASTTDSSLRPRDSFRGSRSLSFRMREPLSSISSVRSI

| Structure (SMILES) | inhibition |
| --- | --- |
| O=C(/C=C/c1cccc([N+](=O)[O-])c1)NCCSCc1ccco1 | -14.7% (inactive) |
| Cc1ccc(CCC(=O)Nc2ncc(Cc3cc(Cl)ccc3Cl)s2)o1 | -6.95% (inactive) |
| Cc1ccc(Oc2cc(NC(=O)CCCn3nc(C)c([N+](=O)[O-])c3C)cc([N+](=O)[O-])c2)cc1 | -12.2% (inactive) |
| O=C(Nc1ccccc1)N1CCN(C2c3ccccc3-c3ccccc32)CC1 | -2.81% (inactive) |
| O=C(NNC(=S)Nc1ccc(Br)cc1Cl)c1ccco1 | -12.4% (inactive) |
| Cc1cccc(N2CCN(C(=O)c3ccccc3NC(=O)C3CCCCC3C(=O)O)CC2)c1 (centres undefined) | -7.71% (inactive) |
| CC(C)NC(=S)N1CCN(S(C)(=O)=O)CC1 | -10.4% (inactive) |
| O=C(Nc1ccccc1Cc1ccccc1)c1ccc2c(c1)SC1=NS(=O)(=O)CCN12 | -10.9% (inactive) |
| Cc1cc(C(C)(C)C)oc1C(=O)N(CC(=O)NC1CCCC1)Cc1ccc(Cl)cc1 | -6.52% (inactive) |
| COc1cc(C(=O)N2C(=O)c3cccc(N)c3C2=O)cc(OC)c1OC | 6.71% (inactive) |
| CC(C)N(C(=O)c1ccc(-c2ccccc2F)cc1)C(C)C | 26.9% (inactive) |
| COc1ccc(CCCc2nnc(SCc3nc4ccccc4c(=O)[nH]3)n2C)cc1 | 3.12% (inactive) |
| O=C(CSc1cccc[n+]1[O-])NCCCc1ccccc1 | 14.6% (inactive) |
| CN(C)c1ccc(/C=C/C(=O)c2ccc(C(C)(C)C)cc2)cc1[N+](=O)[O-] | -10.1% (inactive) |
| CN(C)c1ccc(/C=C/C(=O)c2ccc(O)cc2)cc1[N+](=O)[O-] | 6.74% (inactive) |
| COc1cc2c(cc1O)[C@H](Cc1ccc(Oc3cc(C[C@@H]4NCCc5cc(OC)c(O)cc54)ccc3O)cc1)NCC2 | -13.1% (inactive) |
| O=C(NCCOCc1ccc(Cl)cc1)c1ncn[nH]1 | -4.23% (inactive) |
| Cn1c(N)c(C(=O)COC(=O)c2cnc(Cl)c(Cl)c2)c(=O)n(C)c1=O | -6.76% (inactive) |
| Cc1cc2oc(C(=O)Nc3c(C)n(C)n(-c4ccccc4)c3=O)c(C)c2cc1Cl | 29.2% (active) |
| O=C(C1CCN(S(=O)(=O)c2ccc(Br)s2)CC1)N1CCN(C2CCCCC2)CC1 | -2.03% (inactive) |

| Structure (SMILES) | inhibition |
| --- | --- |
| CCOc1ccc(NS(=O)(=O)c2ccc(C)c(C(N)=O)c2)cc1 | -13.9% (inactive) |
| O=C(/C=C/c1ccc(Cl)c([N+](=O)[O-])c1)c1ccc(O)cc1 | 46.2% (active) |
| CCOc1ncccc1C(=O)N(CC)CC(=O)Nc1ccc(NC(C)=O)cc1 | -27.8% (inactive) |
| COc1ccc(C[C@H]2CN3C(=NC[C@H]3C)N2CCNC(=O)CCC2CCCCC2)cc1 | -5.06% (inactive) |
| CCOC(=O)Cc1ncccc1C(=O)Nc1ccc(OC(F)(F)F)cc1 | -25.3% (inactive) |
| NC(=O)COC(=O)c1cc(S(=O)(=O)N2CCN(c3ccccc3)CC2)ccc1Cl | -4.86% (inactive) |
| O=C(CSc1ncn[nH]1)Nc1nc(-c2cccc([N+](=O)[O-])c2)cs1 | 0.29% (inactive) |
| CC1CC2=C(CC1/C=N/NC(N)=S)C(C)(C)CCC2 (centres undefined) | 29.9% (active) |
| COc1ccc(Cl)cc1CSc1ncn[nH]1 | -3.23% (inactive) |
| COc1ccc2c(c1OC)C(=O)OC2Nc1nc(-c2ccccc2)cs1 (centres undefined) | 22.8% (inactive) |
| CNc1ccc(SC#N)cc1 | 30.8% (active) |
| CN(C)CCNC(=O)Cc1ccc([N+](=O)[O-])cc1 | -16% (inactive) |
| O=C(CSc1nnnn1-c1ccc(O)cc1)c1ccc(F)cc1 | 6.46% (inactive) |
| CCC(C)(C)C1CCC(=NNC(=O)c2ccc(Br)o2)CC1 (centres undefined) | -7.44% (inactive) |
| Cc1cc(C)cc(Oc2nc3c(C)cccn3c(=O)c2/C=C(\C#N)C(=O)NC2CCS(=O)(=O)C2)c1 (centres undefined) | -10.8% (inactive) |
| O=C(Nc1nnc(CCN2CCCCC2)s1)c1cccc(Cl)c1 | 6.03% (inactive) |
| O=C(O)C1CC=CCC1C(=O)Nc1ccccc1C(=O)N1CCN(c2ccccc2)CC1 (centres undefined) | -6.52% (inactive) |
| CSc1cccc(NC(=O)C2CCCN2S(=O)(=O)c2ccc3c(c2)CCC(=O)N3)c1 (centres undefined) | -15% (inactive) |
| C=CCOCCN(C)C1=NS(=O)(=O)c2ccccc21 | -5.99% (inactive) |
| COc1ccc(-c2csc(NC3OC(=O)c4ccccc43)n2)cc1 (centres undefined) | 30.9% (active) |

| Structure (SMILES) | inhibition |
| --- | --- |
| COc1ccc(C(=O)NCc2nnc(SCCOc3ccccc3)n2C)cc1 | -1.19% (inactive) |
| COc1ccc(C)c(Cn2c(-c3nonc3N)nc3ccccc32)c1 | -20.7% (inactive) |
| CCOC(=O)C(C(=O)OCC)C(C#N)c1ccccc1 (centres undefined) | -19.7% (inactive) |
| CCOc1ccc(C(C)=O)cc1COC(=O)c1cnc(Cl)c(Cl)c1 | -30.6% (inactive) |
| Brc1ccc(-c2nn[nH]n2)cc1 | 11.9% (inactive) |
| CC(C)c1ccc(N2CCN(C(=O)c3ccccc3NC(=O)/C=C(\C(=O)O)c3ccccc3)CC2)cc1 | 96% (active) |
| Cc1cc(Nc2cccc(C)c2C)n2ncnc2n1 | -10.4% (inactive) |
| Cc1ccc(COc2ccc(/C=N/NC(=O)CN3CCCCC3)cc2)cc1 | -8.97% (inactive) |
| CCOC(=O)/C=C/C(=O)OCC(=O)NC(c1ccccc1)c1ccccc1 | 36.3% (active) |
| O=C(COC(=O)c1cc([N+](=O)[O-])ccc1NCc1ccccc1)NC1CCCCC1 | -5.39% (inactive) |
| CC(C)C(C)(C#N)NC(=O)CSc1nncn1-c1ccccc1 (centres undefined) | -9.99% (inactive) |
| Cc1nc2nc(SCC(=O)c3ccccc3)[nH]c2cc1Br | 6.48% (inactive) |
| CC(=O)N1N=C(c2ccncc2)OC1(Cc1ccccc1)Cc1ccccc1 | 23.2% (inactive) |
| CN1CCN(S(=O)(=O)c2cccc(C(=O)O)c2)CC1 | -2.81% (inactive) |
| CS(=O)(=O)N(CC(=O)N1CCN(c2ccc(F)cc2)CC1)C1CCCCC1 | -13.7% (inactive) |
| Cc1c(NC(=O)c2coc(=O)c(Br)c2)c(=O)n(-c2ccccc2)n1C | -7.02% (inactive) |
| Cc1[nH]c2ccccc2c1-c1ccc(Cl)nn1 | 2.48% (inactive) |
| Nc1nnc(SCC(=O)Nc2ccc3nc(SCC(=O)Nc4ccccc4)sc3c2)s1 | -10.8% (inactive) |
| C=CS(=O)c1sc(Cl)c(N2CCOCC2)c1[N+](=O)[O-] (centres undefined) | 46.3% (active) |
